The values below come from PubChem BioAssay AID2561 (National Center for Advancing Translational Sciences (NCATS), 2010).

Inconclusive results are not listed. Calls of active or inactive are those of the source. Calls come from the whole dose curve; as a rule, active = well fitted inhibition curve with a large enough effect; inconclusive = small, poorly fitted or top-dose-only effect, or effect the other way; inactive = flat fitted curve, though single readings scatter.
Potency is the fitted concentration of half-maximal effect.

Sequence of Pyruvate kinase (Leishmania mexicana) (Q27686 whole entry, looked up): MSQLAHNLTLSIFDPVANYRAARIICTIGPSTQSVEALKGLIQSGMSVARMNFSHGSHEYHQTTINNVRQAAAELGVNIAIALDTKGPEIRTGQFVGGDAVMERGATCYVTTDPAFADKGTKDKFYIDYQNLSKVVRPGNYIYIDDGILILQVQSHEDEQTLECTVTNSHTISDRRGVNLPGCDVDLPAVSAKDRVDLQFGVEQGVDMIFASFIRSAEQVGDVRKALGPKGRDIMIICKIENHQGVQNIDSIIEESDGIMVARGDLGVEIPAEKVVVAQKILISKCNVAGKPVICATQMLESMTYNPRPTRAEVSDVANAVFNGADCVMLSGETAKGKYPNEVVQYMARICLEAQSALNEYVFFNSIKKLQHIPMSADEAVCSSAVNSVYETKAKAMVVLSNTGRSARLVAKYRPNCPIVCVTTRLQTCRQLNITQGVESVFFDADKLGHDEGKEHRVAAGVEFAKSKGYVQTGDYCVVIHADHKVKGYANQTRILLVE

This assay addresses Pyruvate kinase (Leishmania mexicana) (UniProt Q27686). Put plainly: Confirmation Assay for Inhibitors of Leishmania Mexicana Pyruvate Kinase (LmPK): for Probe SAR.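 For activity change, negative = inhibition: plate controls were uninhibited enzyme for no effect and no enzyme wells for full effect.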 The settings on record: purified LmPK, ATP generation, Kinase-Glo luminescence; series mostly up to 57.5 µM; activity change, negative = inhibition: at the top concentration. Summed up:
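Purified L. mexicana pyruvate kinase (0.1 nM) with 0.5 mM PEP and 0.1 mM ADP in pH 7.2 imidazole buffer, 1 h at RT. ATP formed measured by Kinase-Glo luminescence; normalized to uninhibited and no-enzyme wells.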
Background: Kinase-Glo measures the ATP left after a reaction by luminescence.
On to `Cc1ccc(N2C(=O)c3ccccc3C2=O)c(C)c1`, for which the “activity change, negative = inhibition” value is 8.62% (inactive).

In the case of `O=C1CCc2cc(S(=O)(=O)Nc3ccc(-c4ccccc4)cc3)ccc2N1`, the “activity change, negative = inhibition” value was -3.23% (inactive). As for `COc1ccc(Nc2c(-c3ccc(C)o3)nc3ccccn23)cc1`, the “activity change, negative = inhibition” value was 22.7% (inactive). On to `O=S1(=O)N=C(Oc2ccc(Br)cc2)c2ccccc21`, for which the Potency is 2.91 µM (active). With `Cc1ccc2nc(-c3ccc(C)o3)c(Nc3ccc4c(c3)OCO4)n2c1`, the “activity change, negative = inhibition” value is -10.7% (inactive). On to `Cc1ccc(NS(=O)(=O)c2cc3c(cc2N2CCCCC2)NC(=O)CC3)cc1C`, for which the “activity change, negative = inhibition” value was 10.8% (inactive). The same measure, in the same setting: to `CCCCN1C(=O)c2ccccc2C1=O` belongs -2.93% (inactive); to `Cc1ccccc1N(C)C1=N[S+](=O)([O-])c2ccccc21`, 2.85% (inactive). Consider `Cc1ccc(NS(=O)(=O)c2ccc3[nH]c(=O)[nH]c3c2)cc1C`, for which the “activity change, negative = inhibition” value was 0.937% (inactive).

On to `Cc1ccc(C)c(SC2=NS(=O)(=O)c3ccccc32)c1`, for which the Potency was 4.11 µM (active). For `O=C1c2ccccc2C(=O)N1c1ccccn1`, the “activity change, negative = inhibition” value is 23.6% (inactive). For the compound `Cc1ccc2nc(-c3ccc(C)o3)c(Nc3ccccc3)n2c1`, the “activity change, negative = inhibition” value is -1.71% (inactive). As to `CC(=O)Nc1ccccc1OC1=N[S+](=O)([O-])c2ccccc21`, the “activity change, negative = inhibition” value was -3% (inactive). Turning to `O=[S+]1([O-])N=C(Oc2cccnc2)c2ccccc21`, the “activity change, negative = inhibition” value was 4.41% (inactive). Regarding `Cc1cc(N2C(=O)c3ccccc3C2=O)n[nH]1`, the “activity change, negative = inhibition” value is 10.3% (inactive).

With `COc1ccc(NS(=O)(=O)c2ccccc2)cc1NS(=O)(=O)c1ccccc1`, the “activity change, negative = inhibition” value was 31.7% (inactive). With `Cc1ccc(NS(=O)(=O)c2cc3c(cc2N(C)C)NC(=O)CC3)cc1C`, the “activity change, negative = inhibition” value is 5.95% (inactive).

As to `O=S1(=O)N=C(Oc2ccccc2F)c2ccccc21`, the Potency was 3.26 µM (active). As to `Cc1ccc(C)c(NC2=NS(=O)(=O)c3ccccc32)c1`, the “activity change, negative = inhibition” value is 16.8% (inactive). The same measure, in the same setting: to `Cc1cc(C)n2c(Nc3ccccc3)c(-c3ccc(C)o3)nc2n1` belongs 1.14% (inactive); to `Cc1ccc(NS(=O)(=O)c2ccc3c(c2)CCN(C(=O)C(F)(F)F)C3)cc1C`, 9.77% (inactive). Consider `Cc1ccc(C)c(SC2=NS(=O)(=O)c3cc(C(=O)NCc4ccccc4)ccc32)c1`, for which the Potency is 5.8 µM (active).

For the compound `Cc1ccc(NS(=O)(=O)c2ccc(F)cc2)cc1C`, the “activity change, negative = inhibition” value was -9.65% (inactive). Regarding `O=S1(=O)N=C(Oc2cccc(Br)c2)c2ccccc21`, the Potency is 3.66 µM (active). In the case of `O=C1CCc2cc(S(=O)(=O)NCc3ccccc3)ccc2N1`, the “activity change, negative = inhibition” value was 12.8% (inactive). Consider `O=S1(=O)N=C(Oc2ccccc2-c2ccccc2)c2ccccc21`, for which the Potency was 3.66 µM (active).

For the compound `CN(C)c1cccc(S(=O)(=O)N2CCN(S(=O)(=O)c3ccc4c(c3)OCCO4)CC2)c1`, the “activity change, negative = inhibition” value was -6.38% (inactive). The same measure, in the same setting: to `Cc1ccc(NS(=O)(=O)c2cc3c(cc2Cl)NC(=O)CO3)cc1C` belongs 10.2% (inactive).

On to `Cc1cc(C)c2c(=O)cc(C3C(=O)c4ccccc4C3=O)[nH]c2c1`, for which the “activity change, negative = inhibition” value is -17.6% (inactive). Still for that read-out and setting: to `O=S(=O)(Nc1ccc(O)c(NS(=O)(=O)c2ccccc2)c1)c1ccccc1` belongs 14.9% (inactive).
